According to PMC5540273 (PLoS ONE, 2017):

How the values were obtained:
Conditions in all cases: concentration: 1 μM, replicates: in singlicate; n = 1
LCK = tested on: LCK
LIMK1 = tested on: LIMK1
LIMK2 = tested on: LIMK2
LKB1 = tested on: T1, LKB1
T1 construct: gene STK11

LOK = tested on: T2, LOK
T2 construct: gene STK10

LRRK2 = tested on: LRRK2
LTK = tested on: LTK
LYN = tested on: LYN
LZK = tested on: T3, LZK
T3 construct: gene MAP3K13

MAK = tested on: MAK
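Note: KINOMEscan kinase panel screen.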

| SMILES | %Inh (LCK) | %Inh (LIMK1) | %Inh (LIMK2) | %Inh (LKB1) | %Inh (LOK) | %Inh (LRRK2) | %Inh (LTK) | %Inh (LYN) | %Inh (LZK) | %Inh (MAK) |
| --- | --- | --- | --- | --- | --- | --- | --- | --- | --- | --- |
| CCCCc1nn2ncccc2c1-c1ccnc(Nc2ccc(N3CCN(C)CC3)cc2)n1 [GW684941] | 99.1% | 70% | 97% | 0% | 60% | 60% | 0% | 83% | 28% | 20% |
| C[C@@H](Oc1cc(-n2cnc3cc(-c4ccnc(NCCS(C)(=O)=O)c4)ccc32)sc1C(N)=O)c1ccccc1Cl [GSK907232] | 67% | 0% | 4% | 0% | 99.1% | 44% | 0% | 0% | 0% | 0% |
| COC(=O)Nc1nc2cc(Oc3ccc(NC(=O)Nc4cc(C(F)(F)F)ccc4F)cn3)ccc2[nH]1.Cl.Cl [GW681170] | 92.9% | 0% | 0% | 11% | 99.8% | 22% | 47% | 36% | 21% | 0% |
| Cc1ccc(S(=O)(=O)Nc2ccc(Nc3nccc(Nc4cccc5[nH]ncc45)n3)cc2)cc1 [GSK581271] | 39% | 13% | 0% | 0% | 0% | 23% | 10% | 0% | 0% | 12% |
| FC(F)(F)c1ccc(/C=C/c2cncnc2Nc2ccc3[nH]c(Cc4ccccc4)nc3c2)cc1 [GW709199] | 9% | 0% | 0% | 0% | 13% | 0% | 0% | 1% | 0% | 18% |
| Cc1ccc(C(=O)Nc2ccc(Nc3ccnc4cc(-c5nccs5)ccc34)cc2O)cc1.Cl [GW494702] | 86% | 26% | 0% | 0% | 68% | 0% | 1% | 65% | 21% | 46% |
| COc1cccc(C2=C(Nc3ccc(Cl)c(C(=O)O)c3)C(=O)NC2=O)c1 [SB-390769] | 15% | 13% | 0% | 0% | 0% | 0% | 0% | 8% | 30% | 100% |
| CC(C)c1nc(-c2cccc(NS(=O)(=O)c3c(F)cccc3F)c2F)c(-c2ccnc(Nc3ccc(N4CCOCC4)nc3)n2)s1 [GSK2008607] | 99.8% | 99.9% | 100% | 9% | 99.8% | 0% | 0% | 98.5% | 95.8% | 100% |
| Nc1ncc(-c2ccc3nccc(-c4ccncc4)c3c2)cc1S(=O)(=O)N1CCOCC1 [GSK1627798] | 20% | 0% | 0% | 0% | 0% | 0% | 0% | 0% | 0% | 22% |
| CC(=O)Nc1nc2cnc(Nc3cc(NC(=O)c4cccc(C5(C#N)CC5)c4Cl)ccc3C)nc2s1 | 91.1% | 0% | 0% | 0% | 54% | 0% | 0% | 79% | 6% | 0% |
| O=C(Nc1ccccc1F)NC1CCN(c2ccnc(Nc3ccc(F)cc3)n2)CC1 [GSK1379800] | 5% | 0% | 28% | 0% | 0% | 0% | 0% | 0% | 21% | 23% |
| COc1cc(Nc2nccc(N3CCC(NC(=O)c4cc5ccccc5s4)C3)n2)cc(OC)c1OC (stereo not shown) [GSK1379760] | 29% | 17% | 24% | 14% | 84% | 0% | 13% | 31% | 30% | 23% |
| CNC(=O)c1ccccc1Nc1nc(Nc2ccc(N3CCOCC3)cc2)ncc1Cl.Cl [GSK1576028] | 99.6% | 46% | 30% | 51% | 96.4% | 92.7% | 100% | 92.6% | 89% | 11% |
| NCCCC(NC(=O)c1cc(Br)c(-c2ccnc3[nH]ccc23)s1)c1ccccc1.O=C(O)C(F)(F)F.O=C(O)C(F)(F)F (stereo not shown) [GSK1287544] | 9% | 6% | 6% | 0% | 0% | 42% | 0% | 0% | 0% | 34% |
| CN1CCN(Cc2cccc(-c3ccc4c(Nc5ccc(Oc6ccccc6)cc5)ccnc4c3)c2)CC1 [GW578342] | 95.2% | 0% | 0% | 12% | 21% | 0% | 38% | 58% | 0% | 27% |
| CCn1c(-c2nonc2N)nc2c(C#CC(C)(C)O)nc(OC[C@H](N)c3ccccc3)cc21 [GSK943949] | 1% | 11% | 6% | 31% | 1% | 14% | 0% | 1% | 0% | 0% |

| SMILES | %Inh (LCK) | %Inh (LIMK1) | %Inh (LIMK2) | %Inh (LKB1) | %Inh (LOK) | %Inh (LRRK2) | %Inh (LTK) | %Inh (LYN) | %Inh (LZK) | %Inh (MAK) |
| --- | --- | --- | --- | --- | --- | --- | --- | --- | --- | --- |
| COc1ccc(-c2coc3ccc(-c4nnc(SCc5ccc(OC)c(C(F)(F)F)c5)o4)cc23)cc1 | 0% | 25% | 12% | 0% | 24% | 0% | 27% | 0% | 0% | 22% |
| O=C(Nc1n[nH]c2nc(-c3ccc(O)cc3)ccc12)C1CC1 [SB-710363] | 24% | 2% | 0% | 9% | 27% | 0% | 58% | 23% | 0% | 90.7% |
| Clc1ccc(-c2nn3ncccc3c2-c2ccnc(Nc3ccc4c(c3)OCCO4)n2)cc1 [GW829116] | 83% | 0% | 0% | 0% | 71% | 0% | 19% | 27% | 0% | 0% |
| CN(C)Cc1ccc(-c2ccc3c(Nc4ccc(Oc5ccccn5)cc4)ccnc3c2)o1 [GW567148] | 92.9% | 0% | 0% | 0% | 52% | 48% | 0% | 17% | 27% | 13% |
| Oc1cc(Nc2ccnc3cc(I)ccc23)ccc1F [GW552771] | 78% | 8% | 0% | 0% | 0% | 55% | 4% | 20% | 9% | 22% |
| Cc1ccc(C)c(NC(=O)NC2CCN(c3ccnc(Nc4ccc(F)cc4)n3)C2)c1 (stereo not shown) [GSK1379720] | 0% | 9% | 0% | 2% | 0% | 0% | 17% | 4% | 41% | 6% |
| Nc1n[nH]c2cnc(-c3ccccc3)cc12 [SB-642124] | 0% | 19% | 1% | 0% | 0% | 12% | 0% | 3% | 0% | 37% |
| COc1cccc(-c2ccc3c(NC(=O)C4CC4)n[nH]c3n2)c1 [SB-710903] | 23% | 14% | 55% | 0% | 0% | 0% | 0% | 1% | 47% | 24% |
| O=C(Nc1cccc(-c2nn3ccccc3c2-c2ccnc(Nc3cccc(F)c3)n2)c1)c1c(F)ccc(F)c1Cl [GSK357952] | 99.1% | 43% | 0% | 0% | 97.6% | 32% | 10% | 83% | 0% | 22% |
| Nc1ncnc2c1nc(-c1ccccc1)n2-c1ccccc1 [SKF-97293] | 6% | 0% | 2% | 60% | 21% | 58% | 9% | 8% | 4% | 27% |
| Cn1cc(-c2ccc3c(c2)CCN3C(=O)Cc2cccc(Cl)c2)c2c(N)ncnc21 [GSK2606590] | 44% | 3% | 52% | 0% | 98.1% | 29% | 47% | 15% | 0% | 6% |
| c1ccc(-c2cnc3nccnn23)cc1 [AH20685] | 11% | 19% | 0% | 0% | 0% | 5% | 0% | 64% | 0% | 33% |
| CN(c1ccc(NC(=O)Nc2cc(C(F)(F)F)ccc2F)cc1)c1ccnc(Nc2ccc(S(N)(=O)=O)cc2)n1 [GW809893] | 99.6% | 89% | 84% | 0% | 100% | 72% | 95.7% | 96.4% | 0% | 95.7% |
| CN1CCN(CCCNc2nccc(-c3c(-c4ccc(F)cc4)nn4cc(C(F)(F)F)ccc34)n2)CC1 [GW621581] | 36% | 0% | 0% | 5% | 0% | 69% | 0% | 0% | 0% | 3% |
| Cc1ccc(F)c(C(=O)Nc2cccc(-c3nn4ccccc4c3-c3ccnc(Nc4cccc(F)c4)n3)c2)c1F [GSK361061] | 97.1% | 33% | 15% | 0% | 98.5% | 6% | 9% | 73% | 0% | 0% |
